# This is a sample that favours compounds with a hit; in the whole collection about 6.5% have one here.
# Fluor 339 460: intrinsic fluorescence of library compounds, ex339/em460 – biochemical, MLSMR library, data from DPM-DC assay, artefact control, profiling panel. hit rate 5.5% among 65,000. fluorescence fold increase at 10 µM. compound autofluorescence, ex339/em460 nm, NADH buffer; stronger effect = higher value; 1 = no-compound wells, NADH background;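 active = at 10 µM, mean starting fluorescence two-fold or more over control wells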;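 also: signal is the first read of a kinetic run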
# DPM-DC inhibit: blocks S. pneumoniae diphosphomevalonate decarboxylase; AID 556; hit rate 0.49% among 65,000; purified DPM-DC, PK/LDH coupled NADH fluorescence; calls only at 10 µM;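 active = the 320 compounds with the highest percent inhibition in the single-dose primary screen, excluding strongly autofluorescent ones, cut at about 32% in these data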;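 also: kinetic rate of NADH fluorescence loss reporting ADP formed by the decarboxylase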
# A340 absorber: compounds absorbing at 340 nm; compound absorbance at 340 nm, fold over control; 65,000 tested, under 10 active; fold change at 10 µM; AID 708;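 active = at 10 µM dose, initial 340 nm absorbance at least 2 fold that of control wells; inactive = change under 2 fold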;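 also: initial absorbance extrapolated from kinetic A340 decline of NADH oxidation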
# Spn PMK inh: blocks S. pneumoniae phosphomevalonate kinase. inhibition, % at 10 µM. purified PMK, PK/LDH-coupled NADH absorbance 340 nm. hit rate 0.49% among 65,000. AID 539;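 active = top-ranked compounds by inhibition in the single 10 µM screen, taking a fixed number of the strongest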
# MK inhibit: S. pneumoniae mevalonate kinase inhibition; purified MK, PK/LDH-coupled NADH absorbance 340 nm; inhibition, % at 10 µM; hit rate 0.48% among 65,000; AID 555;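 active = ranked among the strongest by inhibition in the single 10 µM screen, a fixed top-ranked set picked for dose follow-up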
# NADH enzymes: blocks coupling enzymes of NAD/NADH assays; coupled PK/LDH NADH assays, four targets; IC50, µM (series often up to 10 µM); hit rate 0.02% among 65,000;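 active = single-dose screening hits from any of four coupled enzyme assays that gave an IC50 when retested across doses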;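 also: the DPM-DC format reads NADH fluorescence rather than 340 nm absorbance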
# Numbers stand for hits; 0 = inactive; - = no result shown; + = active, no number.
SMILES,Fluor 339 460,DPM-DC inhibit,A340 absorber,Spn PMK inh,MK inhibit,NADH enzymes
COCCNC(=O)C1CCCN(c2nn3c(=O)cc(C)nc3s2)C1 (stereo not drawn),0,0,0,33.0,0,0
CCN(CC)CCNC(=O)c1nn(-c2ccc(C)cc2)c(=O)c2c1c1ccccc1n2C,3.07,0,0,0,0,0
O=c1cc(-c2ccccc2)[nH]n1-c1nc2ccccc2s1,0,0,0,0,0,0
CC(O)C(=O)NCCOCCOCCNC(=O)C(C)O (stereo not drawn),0,0,0,0,0,0
Cn1c2ccccc2c(=O)n2c(=O)c3ccccc3cc12,2.38,0,0,0,0,0
CCCn1c(NC(=O)c2ccccc2)nc2ccccc21,0,0,0,0,0,0
c1ccc(-c2cnnc(SCc3cn4cccnc4n3)n2)cc1,0,0,0,0,0,0
CCOC(=O)N1CCC(N2C(=O)c3ccccc3C2Nc2ccc3c(C)cc(=O)oc3c2)CC1 (stereo not drawn),2.48,-,0,0,0,0
O=C(Cn1nnc(-c2ccccc2NC(=O)c2cccs2)n1)Nc1ccccc1,2.44,0,0,0,0,0
O=c1oc2cc(OCc3nn[nH]n3)ccc2c2c1CCCC2,3.8,-,0,0,0,0
CCCCc1cc(=O)oc2cc(C)c(CN3CCCC3)c(O)c12,0,0,0,0,0,0
N=c1c(C(=O)NCc2ccccc2)cc2c(=O)n3ccccc3nc2n1Cc1ccco1,0,0,0,0,0,0
CCCOc1ccc(C2C(=O)N(C3CCCCC3)CC(=O)N2CCCOCC)cc1OC (stereo not drawn),0,0,0,26,0,0
COc1ccc(OC)c2c(N3CC(C)OC(C)C3)cc(C(F)(F)F)nc12 (stereo not drawn),2.13,0,0,0,0,0
Cc1cc(C)n2cc(CSc3nnnn3C)nc2n1,2.6,-,0,0,0,0
CCNc1nnc(-c2ccccc2OC)s1,2.06,-,0,0,0,0
COc1cccc(C(=O)Nc2ccc(NC(=O)C(C)C)nc2)c1,0,+,0,0,0,0
c1ccc(/N=C2\N=C(Nc3ccccn3)c3ccccc32)nc1,0,0,0,0,0,0
CCC(=O)Nc1cccc(-c2nc3ccccc3o2)c1,0,0,0,0,0,0
CC(C)n1c(-c2ccc(N(C)C)cc2)nc2ccccc21,3.76,-,0,0,0,0
c1ccc2sc(-c3ccc4c(c3)OCO4)nc2c1,2.1,-,0,0,0,0
COc1nc(-c2ccccc2)ccc1-c1noc(C)n1,0,0,0,0,0,0
CCOC(=O)C1CCCN(C(=O)c2cn(C)c(=O)c3cc(OC)c(OC)cc23)C1 (stereo not drawn),0,0,0,0,0,0
COc1ccc(OC)c(C2=NO[C@@H]3C(=O)N(c4cc(Cl)ccc4OC)C(=O)[C@H]23)c1,2.02,0,0,0,0,0
O=C(COC(=O)Cc1ccc(S(=O)(=O)N2CCOCC2)s1)NCc1ccccc1,0,0,0,0,49,0
SMILES,Fluor 339 460,DPM-DC inhibit,A340 absorber,Spn PMK inh,MK inhibit,NADH enzymes
CCOc1cccc2cc(-c3nnc(NCc4ccco4)s3)c(=O)oc12,2.19,0,0,0,0,0
CC(NC(=O)c1ccccc1O)c1ccccc1 (stereo not drawn),2.2,-,0,0,0,0
CNc1oc(-c2ccccc2Cl)nc1C#N,0,0,0,0,0,0
CCOc1ccccc1N(CC(=O)O)S(=O)(=O)c1ccc(C)cc1,0,0,0,0,0,0
CCOc1ccc(C2C(C(=O)OC)=CN(CCOC)C=C2C(=O)OC)cc1,2.5,-,0,0,0,0
CC1Cc2ccccc2N1C(=O)CSc1nnc(Cn2nnc3ccccc32)n1C (stereo not drawn),0,0,0,0,0,0
O=C(NCCC1=CCCCC1)C1CCN(S(=O)(=O)c2cnc[nH]2)CC1,0,0,0,0,0,0
Nc1c2c(nc3ccn(-c4ccccc4)c(=O)c13)CCCCC2,2.14,0,0,0,0,0
CC(C)Nc1ncnc2c1cnn2-c1ccc(Cl)cc1,0,0,0,0,0,0
CCCCC(CC)Cn1c(N)c(C#N)c2nc3ccccc3nc21 (stereo not drawn),5,-,0,0,0,0
COc1cc2c(C#N)c(N3CCOCC3)nc(N)c2c(N)n1,3.36,-,0,0,0,0
CCN1CC=C2C(C#N)=C(N)C(C#N)(C#N)C(c3cc(Cl)ccc3Cl)C2C1 (stereo not drawn),2.9,0,0,0,0,0
CCN1CCN(C(c2ccc(F)cc2)c2nnnn2Cc2cccs2)CC1 (stereo not drawn),0,0,0,27.0,0,0
CC(=O)c1cccc(N(CC(=O)NCC2CCCO2)C(=O)CCC(=O)Nc2cc(C)on2)c1 (stereo not drawn),0,0,0,0,0,0
COCCCN1CC23C=CC(O2)C(C(=O)OC)C3C1=O (stereo not drawn),0,0,0,0,0,0
Cc1ccc(-c2nc3cnccn3c2Nc2ccccc2)o1,2.1,-,0,0,0,0
CCC(=O)N1c2ccc(S(=O)(=O)CCC(=O)N3CCn4c3nc3ccccc34)cc2CC1C (stereo not drawn),0,0,0,0,0,0
COCCN1CC(O)=C(c2nc3ccccc3c(=O)[nH]2)C1=N,3.7,-,0,0,0,0
CC1=C(C(=O)Nc2cccc(C)n2)C(c2ccc3c(c2)OCO3)C2=C(CC(c3ccco3)CC2=O)N1 (stereo not drawn),2.32,0,0,0,0,0
CCN(c1c(C)n(C)n(-c2ccccc2)c1=O)S(C)(=O)=O,0,0,0,0,0,0
CCOC(=O)c1c(-c2cccs2)csc1NC(=O)c1ccncc1,2.2,-,0,0,0,0
CC(=O)Nc1nc2ccccc2n1CCN1CCOCC1,0,0,0,0,0,0
Cc1cc(C)c2c(N)c(S(=O)(=O)c3ccccc3)sc2n1,0,0,0,0,0,0
COc1cccc(C(=O)N2CCN(Cc3ccc4c(c3)OCO4)CC2)c1OC,0,0,0,0,0,0
CCOC(=O)c1cccc(NC(=O)C2CCN(S(=O)(=O)c3cnc[nH]3)CC2)c1,0,0,0,0,0,0
SMILES,Fluor 339 460,DPM-DC inhibit,A340 absorber,Spn PMK inh,MK inhibit,NADH enzymes
Cc1ccc(S(=O)(=O)c2cc3c(=O)n4ccccc4nc3n(C)c2=N)cc1,0,0,0,0,0,0
Fc1ccc2c(Cl)c(-c3nnc(-c4cccs4)o3)sc2c1,3.65,-,0,0,0,0
Cc1ccc2nc(Nc3nc(=O)c4ccccc4n3C)nc(C)c2c1,0,0,0,0,0,0
O=c1cc(-c2ccncc2)oc2ccccc12,0,0,0,0,0,0
CCOC(=O)c1cc2c(=O)[nH]ccc2nc1C,3.66,-,0,0,0,0
Cc1cccc2cc3c(N)c(C(=O)N4CCOCC4)sc3nc12,0,0,0,0,0,0
CCOC(=O)c1cc2c(=O)n3ccccc3nc2n(Cc2ccc(Cl)cc2)c1=N,2.3,0,0,0,0,0
Cc1cc(C)n2cc(CSc3nnnn3-c3ccccc3C)nc2n1,2.1,0,0,0,0,0

# Assay outcomes deposited in PubChem by SRMLSC.
